Data on 35 molecules can be found in PubChem BioAssay (NCI).

Each structure is given as a SMILES string. Where “and” joins values, the source holds several entries; their conditions need not be identical. Identical values can stand only once. About 83,000 compounds went through this panel and 20% of them were active in at least one assay; those are over-represented in the sample as a whole.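 Treatment: one concentration, 48 hours, 96-well format. Scoring: percent growth, with anything below 10 considered active.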 Calls of active or inactive are those of the source.

The test system of the test is MDA-MB-468 breast. Put plainly: NCI-60 one-dose screen, 48 h (100 = growth as untreated, 0 = no growth, -100 = all killed). The note with it: 10 µM unless noted.
As to `C[N+]12CN3CN(CN(C3)C1)C2`, the growth was 119% (inactive).
The figure for `CC[C@H](C)[C@@H]1OC(=O)C(C)(C)[C@H](O)[C@H](Cc2ccccc2)OC(=O)[C@H](C(C)C)OC(=O)[C@@H](NC(=O)c2cccc(NC=O)c2O)[C@@H](C)OC1=O` is 9.86% (active); for `CCCCCCCCCCCCCCCC[N+](C)(C)C` it is -77.9% (active) and -17% (active).
The value for `CCCCCCCCCCCCCCCCCC1OC[C@@H](COC(=O)O[C@@H](C(=O)O[C@H]2C[C@@]3(O)[C@@H](OC(=O)c4ccccc4)[C@@H]4[C@]5(OC(C)=O)CO[C@@H]5C[C@H](O)[C@@]4(C)C(=O)[C@H](OC(C)=O)C(=C2C)C3(C)C)[C@@H](NC(=O)c2ccccc2)c2ccccc2)O1` (stereo not given in full) was 21% (inactive).
With `O=C(O)c1nn(Cc2ccc(Cl)cc2)c2ccccc12`, the growth was 105% (inactive).
The figure for `Cn1c(O)c(N=O)c(=O)n(C)c1=O` is 112% (inactive) and 106% (inactive); for `O=C(CCCC1CCCCC1)OCC(Cl)(Cl)Cl` it is 113% (inactive); for `O=C(O)CNC(=O)c1ccccc1` it is 122% (inactive).
For the molecule `CCC[CH2][Sn]([CH2]CCC)([CH2]CCC)[O]c1ccc(Cl)cc1Cl`, the growth was -98.7% (active).
The figure for `N#C[Se]CCN1C(=O)c2ccccc2C1=O` is 20.4% (inactive).
The figure for `CO[C@@H]([CH2][Hg][O]C(=O)c1ccccc1)[C@@H]([CH2][Hg][O]C(=O)c1ccccc1)OC` is 94% (inactive).
The value for `Cc1ccc(NC(=O)CBr)cc1` was 98.5% (inactive); that for `CC[C@H](C)[C@H](NC(=O)CN(C)C)C(=O)N(C)[C@H](C[C@@H](OC(C)=O)c1nc(C(=O)NC23CC(C(=O)OC)(C2)C3)cs1)C(C)C` was -14.9% (active).
On to `C=CCn1cc(C=C2C(=O)N(C)C(=O)N(C)C2=O)c2ccccc21`, for which the growth is -35.5% (active).
The figure for `C1CCC([PH+](C2CCCCC2)C2CCCCC2[PH+](C2CCCCC2)C2CCCCC2)CC1.O=C(C1[CH-]CCCC1)C1CCCC[N-]1.[Au]` (stereo not given) is -40.3% (active); for `O=c1[nH]c2ccc([N+](=O)[O-])cc2c(=O)o1` it is 108% (inactive).
`COC(=O)CC[C@H](Cc1ccccc1)NC(=O)c1csc([C@@H](C[C@H](C(C)C)N(C)C(=O)[C@@H](NC(=O)[C@H]2CCCCN2C)C(C)C)OC(C)=O)n1`: the growth was 66.9% (inactive).
The figure for `CN(Cc1cccnc1)N=O` is 103% (inactive).
Regarding `O=C(CCl)c1ccc([N+](=O)[O-])o1`, the growth was -49.5% (active).
The value for `CN(CCCl)c1ccc(/C=C/C2=[N+](C)c3ccccc3C2(C)C)cc1` was -1.54% (active); that for `COC(=O)[C@H](Cc1ccccc1)NNC(=O)c1csc([C@@H](C[C@H](C(C)C)N(C)C(=O)[C@@H](NC(=O)[C@H]2CCCCN2C)C2CC2)OC(C)=O)n1` was -11.2% (active).
The value for `C#Cc1cccc(Nc2nc(Cl)nc3cc(NC(=O)CF)ccc23)c1` was 61.5% (inactive); that for `ClCCN(CCCl)c1nc(Cl)c(C2CC(c3ccc(Cl)cc3)=NN2c2cc(Cl)cc(Cl)c2)s1` (stereo not given) was 112% (inactive); that for `COc1cc[c]([Hg][Cl])cc1` was -62.8% (active).
The figure for `CCCOC(=O)N[C@H]1CCc2c(Br)c(OC)c(OC)c(OC)c2-c2ccc(SC)c(=O)cc21` is -14.2% (active).
As to `CCOC(=S)S[C@H]1C[C@@H]2[C@H](CC[C@]3(C)C(=O)CC[C@@H]23)[C@@]2(C)CCC(=O)C=C12`, the growth is 101% (inactive).
The figure for `CCCC(C)(C)c1ccc2c(c1)OC(C)(C)[C@@H]1CC=C(C)C[C@@H]21` is 97.6% (inactive); for `Cc1ccccc1NC(=NCCCN1CC1)Nc1ccccc1C` it is 54.7% (inactive); for `O=C=Nc1ccc(Br)cc1` it is 83.1% (inactive).
The value for `CCOCC1(CCc2ccccc2)C(=O)NC(=S)NC1=O` was 119% (inactive).
Turning to `CC(=O)O[C@H]1CC[C@]2(C)[C@H]3CC[C@]4(C)[C@@H](OC(C)=O)CC[C@H]4[C@@H]3[C@@H](C)[C@]2(O)C1`, the growth was 104% (inactive).
For `CC(=O)ONc1ccc([N+](=O)[O-])c(C(F)(F)F)c1`, the growth is 118% (inactive).
Turning to `C/C=C(/C)C(=O)O[C@H]1CC[C@@]2(C)[C@@H]3CC[C@H]4[C@]5(O)C[C@H](O)[C@@]6(O)[C@@H](CN7C[C@@H](C)CC[C@H]7[C@@]6(C)O)[C@]5(O)C[C@@]42O[C@@]13O`, the growth was 106% (inactive).
The figure for `O=C(O)c1[nH]c(=O)[nH]c(=O)c1F` is 107% (inactive).
The figure for `O=[N+]([O-])/C=C\c1ccc(Cl)c(Cl)c1` is 12.4% (inactive).
